Sampled rows, rich in hits. Any-hit rate of the full collection: about 2.1%.
KLF5 inh: kruppel-like factor 5 inhibition; DLD-1 KLF5 promoter-luciferase reporter, luminescence; inhibition, % at 5 µM; 0.23% of 290,000 active; AID 1700;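 active = inhibition above a per-plate limit of that plate's mean compound inhibition plus 3 SD, cut at about 60% in these data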;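 note: 0% = DMSO wells and 100% = LY294002 at 200 µM; higher means less KLF5 promoter-driven luciferase light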
Wee1 stabilizer: inhibitors of human Wee1 degradation. HeLa Luc-Wee1K328M stability, luciferase luminescence; 100% = proteasome inhibitor MG132 effect. reporter increase, % at 5 µM. 1.2% of 220,000 active;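 active = activation above the mean of all tested compounds plus 3 SD, set per screening run, cut at about 8.8% in these data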;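 note: cells exposed to compound for 20 h before luminescence read; 0% = DMSO alone and 100% = MG132 at 30 µM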
Target sequence (P30291 whole entry K328M): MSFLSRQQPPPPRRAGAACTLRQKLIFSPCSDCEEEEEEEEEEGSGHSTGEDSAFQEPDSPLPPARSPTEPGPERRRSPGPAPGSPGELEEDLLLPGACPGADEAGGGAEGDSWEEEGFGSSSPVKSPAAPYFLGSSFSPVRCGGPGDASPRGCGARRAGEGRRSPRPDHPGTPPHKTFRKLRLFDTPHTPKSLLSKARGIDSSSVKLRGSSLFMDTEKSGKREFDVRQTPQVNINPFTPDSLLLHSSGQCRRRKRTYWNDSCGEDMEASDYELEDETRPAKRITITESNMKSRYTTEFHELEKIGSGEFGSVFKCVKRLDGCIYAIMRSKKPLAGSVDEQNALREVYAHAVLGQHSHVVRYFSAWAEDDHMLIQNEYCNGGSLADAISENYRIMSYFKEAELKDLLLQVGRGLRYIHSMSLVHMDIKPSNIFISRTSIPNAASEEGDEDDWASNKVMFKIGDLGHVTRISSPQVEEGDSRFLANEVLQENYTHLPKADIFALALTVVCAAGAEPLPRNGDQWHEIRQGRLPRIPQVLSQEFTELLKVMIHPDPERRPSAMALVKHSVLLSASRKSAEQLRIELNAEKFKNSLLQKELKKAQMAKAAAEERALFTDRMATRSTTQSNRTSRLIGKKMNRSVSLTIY
aSyn UTR inh: 5' untranslated region of α-synuclein, MLPCN primary screen. AID 1813. alpha-synuclein 5'UTR reporter, inhibitor activity. 0.82% of 300,000 active. inhibition, % (tested at 7.5 µM); in the data active = inhibition above about 60%; inconclusive = no clear call, values can overlap the other calls;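 note: H4 neuroglioblastoma cells stably carrying SNCA 5'UTR luciferase fusion; 0% = DMSO wells and 100% = positive control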
Platelet DG rel: platelet dense granule release activity; human platelet-rich plasma, SFLLRN dense granule ATP release, luminescence; inhibition, %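 (compounds screened at 7.5 µM in platelet-rich plasma)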; 0.22% of 300,000 active; AID 1663;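 active = mean replicate score, as percent of positive control, at or above 50; inconclusive = mean below 50 but at least one replicate at or above 50; inactive = mean and every replicate below 50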
HIF act: HIF pathway transcriptional activation | U2OS HRE-luciferase reporter, luminescence; normalized: DMSO 0%, desferrioxamine 100% | activation, % at 7.5 µM (by protocol) | 0.32% of 300,000 active;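 active = mean activation of at least 10% of the iron chelator positive control signal, with at least half of replicates also reaching 10%; inconclusive = mean and replicate majority disagree about reaching 10%; inactive = mean and most replicates under 10%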
KLF5 inh confirm: confirmation of KLF5 inhibitors. DLD-1 KLF5 promoter firefly luciferase reporter, luminescence. AID 1834. 79% of 610 active. shares compounds with KLF5 inh. inhibition, % at 4 µM;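 active = inhibition above a set limit taken from the earlier primary screen, cut at about 63% in these data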;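 note: 0% = DMSO wells and 100% = LY294002 at 200 µM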
IEC-6 tox: rat IEC-6 cytotoxicity, KLF5 inhibitor counter-screen. shares compounds with KLF5 inh. IEC-6 rat intestinal cells, viability luminescence. inhibition, % at 4 µM. 56% of 610 active. AID 1905; in the data active = inhibition above about 23%;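 note: cells exposed to compounds for 48 hours before viability read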
Active calls of the source: *; u = inconclusive; x = no result shown.

SMILES	KLF5 inh	Wee1 stabilizer	aSyn UTR inh	Platelet DG rel	HIF act	KLF5 inh confirm	IEC-6 tox
CC(=O)NC1=C(Nc2ccc(N(C)C)cc2)C(=O)c2ccccc2C1=O	-141	x	-20	-9	-2	x	x
COc1ccc(-n2nnnc2-c2cccc(OC)c2)cc1	77*	3	64*	1	-9	86*	58*
COc1ccccc1N(C)S(=O)(=O)c1ccc(C(=O)OCC(=O)Nc2cc(C)on2)cc1	-22	3	-4	-2	0	x	x
COc1ccc(/C=C2\SC(=S)N(CCCC(=O)Nc3ccc(C(=O)O)cc3)C2=O)cc1OC	-12	x	19	-1	-1	x	x
Cc1c(OCC(=O)N[C@H](C(=O)O)c2ccccc2)ccc2c3c(c(=O)oc12)CCCC3	-24	x	13	-3	0	x	x
CCC(=NCCc1c(C)[nH]c2ccccc12)C1=C(O)CC(c2ccccc2)CC1=O (centres undefined)	-14	4	55	18	0	x	x
C=CCn1c(SCc2ccc(C#N)cc2)nnc1-c1ccc(C)cc1	7	-3	22	-2	-1	x	x
CCCN1C=CC(=C2C(=O)c3ccccc3C2=O)C=C1	107*	-4	132*	64*	-4	106*	24*
COc1ccc(CC(=O)N2CCc3ccccc32)cc1	-49	1	-74	-10	1	x	x
CC1CCN(c2ccc(-c3cccs3)nn2)CC1	98*	x	102*	43	-9	86*	5
O=C(Nc1ccccc1N1CCOCC1)c1cnccn1	15	-1	16	7	2	x	x
O=C1NC(=O)C(Cc2c[nH]c3ccccc23)N1 (centres undefined)	-18	x	4	-5	0	x	x
CCOc1ccccc1C(=O)N1CCN(c2cccc(Cl)c2)CC1	85*	-1	95*	-17	1	109*	75*
COc1cc(/C=N/NC(=O)C(=O)NCC2CCCO2)cc(Cl)c1O (centres undefined)	-2	5	14	0	0	x	x
O=C(CN1C(=O)NC2(CCCC2)C1=O)Nc1ccccc1F	109*	0	-12	0	0	1	-7
CC(C)(C)C(=O)Nc1cc2nn(-c3ccccc3)nc2cc1Cl	83*	-4	x	x	x	93*	9
Cc1ccc(COC(=O)c2cc([N+](=O)[O-])ccc2N2CCOCC2)cc1	83*	x	68*	6	1	84*	74*
COc1ccc(C2C(C#N)=C(N)Oc3cc(N)ccc32)cc1 (centres undefined)	-11	x	9	6	0	x	x
Cc1cc(NCc2ccccn2)n2nc(C)c(-c3ccccc3)c2n1	67*	0	x	x	x	55	9
COc1cc2c(c(OC)c1OC)-c1ccc(OC)c(=O)cc1C(NC(C)=O)CC2 (centres undefined)	71*	x	75*	-6	2	88*	82*
CN1C(=O)C(c2nnc(Nc3cccc4ccccc34)s2)C2CC1(C)Oc1ccccc12 (centres undefined)	-30	-3	x	x	x	x	x
COc1ccc(NC(=O)/C(Cl)=C(/Cl)S(=O)Cc2ccccc2Cl)cn1 (centres undefined)	107*	7	x	x	x	111*	63*
Oc1c(Cl)cc(CN2CCCCC2)c2cccnc12	98*	x	38	1	4	92*	12
CCOc1ccc(NS(=O)(=O)c2ccc(C(=O)NCC(c3ccc(OC)cc3)N3CCOCC3)cc2)cc1 (centres undefined)	x	x	5	-2	-2	x	x
O=C(O)CCn1c2ccccc2c2nc3ccccc3nc21	-38	x	-25	0	-18	x	x
SMILES	KLF5 inh	Wee1 stabilizer	aSyn UTR inh	Platelet DG rel	HIF act	KLF5 inh confirm	IEC-6 tox
O=C(CSc1ccc(-c2ccccn2)nn1)c1ccccc1	-71	4	-97	-1	2	x	x
COc1ccc(-c2nc(-c3ccccn3)no2)cc1	110*	-5	107*	61*	-4	103*	45*
Cc1ccc(C)c(C(=O)COC(=O)Cn2c(C)csc2=O)c1	-3	x	8	2	0	x	x
COc1ccccc1/C=N/Nc1nncc2ccccc12	-57	2	-132	28	5	x	x
COc1ccc(C(=O)c2cc([N+](=O)[O-])ccc2N2CCOCC2)cc1	77*	-1	u	-3	6	83*	66*
COc1ccc(CC(=O)N(Cc2ccccc2)c2ccc(C)cc2)cc1OC	-4	x	-11	-8	1	x	x
C=Cc1ncc(OC)c2c1[nH]c1ccccc12	x	x	50	-4	0	x	x
COc1ccc(S(=O)(=O)/N=C2\C=C(Nc3ccc(O)cc3)C(=O)c3ccccc32)cc1	104*	x	100*	10	-7	114*	102*
Cc1cc(OCC(=O)NCC2CCC(C(=O)O)CC2)c2c(C)c(C)c(=O)oc2c1 (centres undefined)	4	x	-22	6	0	x	x
CCCC(=O)NC(c1ccc(Cl)cc1Cl)c1ccc2cccnc2c1O (centres undefined)	82*	x	64*	6	74*	82*	53*
Oc1c(Br)cc(/C=N/Nc2ccc(Cl)nn2)cc1Br	-32	x	-7	17	0	x	x
Cc1cc2nnc(SCC(=O)N(C)C3CCS(=O)(=O)C3)n2c2ccccc12 (centres undefined)	-26	1	18	17	0	x	x
Cc1cc(C(=O)CN2C(=O)c3ccccc3S2(=O)=O)c(C)n1CC1CCCO1 (centres undefined)	83*	-4	111*	1	-6	104*	17
Cc1cc(NS(=O)(=O)c2ccc(NC(=O)CCCOc3ccccc3C)cc2)no1	-10	x	18	-1	0	x	x
CN(NC(=O)c1ccc(Cl)cc1)c1nc(-c2ccccc2)nnc1C(F)(F)F	-28	0	-5	2	0	x	x
C=CCc1cc(OC)ccc1OCCCCn1cncn1	-36	x	7	-3	-2	x	x
O=C(Nc1ccc(N2CCN(Cc3ccccc3F)CC2)cc1)c1ccccc1[N+](=O)[O-]	-5	0	20	0	0	x	x
CCC(=O)NC(c1ccc(OC)c(OC)c1)c1cc(Cl)c2cccnc2c1O (centres undefined)	68*	-3	111*	3	2	87*	30*
CCC(=O)NC(c1cccs1)c1ccc2cccnc2c1O (centres undefined)	78*	-2	80*	6	196*	91*	81*
COc1ccc(OC)c(Nc2nc(=O)c3cccnc3s2)c1	75*	6	x	x	x	65*	-3
COc1ccc(CNC(=O)c2cc(=O)c3cc(C)cc(C)c3o2)cc1	-28	x	-21	x	-1	x	x
